Experimental data reported in PubChem BioAssay (NCI).
Compounds without any hit were thinned out: in the full panel of roughly 79,000, 15% have a hit. Active and inactive are the calls of the source. Cut-off read from the data, not from the text of the source: active = growth inhibition above about 70%; inactive = the rest.

Assays:
[1] = NCI Yeast Anticancer Drug Screen. Data for the rad52 strain (AID 147);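 note: 0% = growth of vehicle-treated control cultures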; details: S. cerevisiae rad52 mutant growth inhibition, stronger effect = higher value
How it was run: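 Screen used a yeast mutant impaired in DNA repair. After compound exposure, growth was measured. Values reflect inhibition compared with vehicle-treated cells.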

[2] = NCI Yeast Anticancer Drug Screen. Data for the wt1 strain (AID 149);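 note: 0% = growth of vehicle-treated wt1 cultures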; details: S. cerevisiae wt1 strain (SPY 50644) growth inhibition, stronger effect = higher value
How it was run: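 Using yeast strain wt1, compound-induced growth inhibition was determined against vehicle-treated cultures.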

[3] = NCI Yeast Anticancer Drug Screen. Data for the rad50EPP+ strain (AID 151);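 note: 0% = growth of vehicle-treated control cultures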; details: S. cerevisiae rad50 mutant strain, stronger effect = higher value
How it was run: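 Exposing the rad50EPP+ strain to each compound, growth was compared with vehicle-only cultures to give inhibition.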

[4] = NCI Yeast Anticancer Drug Screen. Data for the mgt1 strain (AID 153); details: S. cerevisiae mgt1 mutant growth inhibition, stronger effect = higher value
How it was run: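 Genetically defined yeast (mgt1) treated with compound; inhibition of growth expressed against vehicle-treated controls.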

[5] = NCI Yeast Anticancer Drug Screen. Data for the rad50 strain (AID 155);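 note: 0% = growth of vehicle-only cultures of the same strain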; details: S. cerevisiae rad50 strain growth inhibition, stronger effect = higher value
How it was run: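 Relative growth inhibition (compound vs vehicle) was measured in yeast with a defined repair-gene alteration.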

[6] = NCI Yeast Anticancer Drug Screen. Data for the mec2-1 strain (AID 157); details: S. cerevisiae mec2-1 strain, stronger effect = higher value
How it was run: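 Readout is yeast growth inhibition, normalised to vehicle-treated controls, in the mec2-1 strain exposed to compound.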

[7] = NCI Yeast Anticancer Drug Screen. Data for the rad14 strain (AID 159);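 note: 0% = growth of vehicle-treated control cultures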; details: S. cerevisiae rad14 strain growth inhibition, stronger effect = higher value
How it was run: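 Screen for anticancer potential: a yeast strain altered in DNA damage repair is grown with compound, and reduced growth is quantified against vehicle controls.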

[8] = NCI Yeast Anticancer Drug Screen. Data for the sgs1 mgt1 strain (AID 161);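 note: 0% = growth of cultures given vehicle only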; details: S. cerevisiae sgs1 mgt1 strain, stronger effect = higher value
How it was run: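 Growth of a repair-deficient yeast mutant was monitored after compound treatment and expressed as inhibition relative to vehicle-treated cultures.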

[9] = NCI Yeast Anticancer Drug Screen. Data for the CLN2oe strain (AID 163);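 note: 0% = growth of vehicle-only control cultures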; details: S. cerevisiae CLN2oe strain, stronger effect = higher value
How it was run: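 Values reflect how much compound exposure reduced yeast growth, referenced to vehicle-exposed cells. Assay organism is a strain with a defined genetic change affecting cell-cycle control.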

[10] = NCI Yeast Anticancer Drug Screen. Data for the cln2 rad14 strain (AID 165);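 note: 0% = growth equal to vehicle treated cultures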; details: S. cerevisiae cln2 rad14 strain, stronger effect = higher value
How it was run: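 Relative to vehicle controls, growth inhibition of compound-treated cln2 rad14 yeast was recorded.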

[11] = NCI Yeast Anticancer Drug Screen. Data for the bub3 strain (AID 167); details: S. cerevisiae bub3 mutant strain, stronger effect = higher value
How it was run: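 Screening used yeast with an engineered genetic alteration affecting cell cycle control. Compound-exposed cultures were compared with vehicle cultures, and reduced growth was taken as inhibition.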

[12] = NCI Yeast Anticancer Drug Screen. Data for the wt2 strain (AID 169);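 note: 0% = growth of vehicle-treated yeast cultures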; details: S. cerevisiae wt2 strain growth inhibition, stronger effect = higher value
How it was run: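 Values express reduction in yeast growth under compound treatment, referenced to vehicle-treated cells.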

[13] = NCI Yeast Anticancer Drug Screen. Data for the mlh1 strain (AID 171);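 note: 0% = growth of vehicle-treated control cultures of the same strain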; details: S. cerevisiae mlh1 strain growth inhibition, stronger effect = higher value
How it was run: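 Steps: expose the defined-mutant yeast strain to compound; expose a parallel culture to vehicle; measure growth; express compound effect as inhibition relative to the vehicle culture.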

[14] = NCI Yeast Anticancer Drug Screen. Data for the sgs1 strain (AID 173);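 note: 0% = growth of vehicle-only control cultures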; details: S. cerevisiae sgs1 mutant, stronger effect = higher value
How it was run: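 Treat defined-mutant yeast with compound; measure growth; calculate inhibition relative to vehicle-treated cells.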

[15] = NCI Yeast Anticancer Drug Screen. Data for the mlh1 rad18 strain (AID 175); details: S. cerevisiae mlh1 rad18 strain growth inhibition, stronger effect = higher value
How it was run: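 Test agents were incubated with a yeast strain of defined genotype (DNA damage repair defect). Inhibition of growth was derived by comparison with vehicle-exposed cultures.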

[16] = NCI Yeast Anticancer Drug Screen. Data for the rad18 strain (AID 177); details: S. cerevisiae rad18 mutant growth inhibition, stronger effect = higher value
How it was run: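 A genetically defined yeast mutant impaired in DNA damage repair was treated with test compounds, then its growth was measured against cultures receiving vehicle alone.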

[17] = at 5.0 µM (retest, dose inferred, filed as 0.5)
[18] = at 50.0 µM (retest, dose inferred, filed as 5.0)

Measured: growth inhibition

CC(=O)OCCOCNC(=S)N/N=C(\C)c1cnccn1
active: [1]; at 100.0 µM 77% | [4]; at 100.0 µM 82% | [5]; at 50.0 µM 73.4% | [5]; at 100.0 µM 85% | [6]; at 100.0 µM 75% | [7]; at 100.0 µM 84% | [8]; at 50.0 µM 72.7% | [9]; at 100.0 µM 82% | [11]; at 50.0 µM 75.3% | [11]; at 100.0 µM 84% | [12]; at 100.0 µM 74% | [13]; at 100.0 µM 80% | [14]; at 100.0 µM 80% | [16]; at 100.0 µM 82%
inactive: [1]; at 1.2 µM -27% | [1]; at 3.7 µM -41% | [1]; at 11.0 µM -19% | [1]; at 33.0 µM 20% | [2]; at 1.2 µM -14% | [2]; at 3.7 µM -11% | [2]; at 11.0 µM 5% | [2]; at 33.0 µM 28% | [2]; at 100.0 µM 69% | [3]; at 1.2 µM 9% | [3]; at 3.7 µM 9% | [3]; at 11.0 µM -9% | [3]; at 33.0 µM 0% | [3]; at 100.0 µM -4% | [4]; at 1.2 µM 8% | [4]; at 3.7 µM 9% | [4]; at 11.0 µM 29% | [4]; at 33.0 µM 53% | [5]; at 1.2 µM 13% | [5]; at 3.7 µM -1% | [5]; [17] -25% | [5]; at 11.0 µM 15% | [5]; at 33.0 µM 46% | [5]; [18] 45% | [6]; at 1.2 µM -17% | [6]; at 3.7 µM -17% | [6]; [17] -59% | [6]; at 11.0 µM -2% | [6]; at 33.0 µM 27% | [6]; [18] 44% | [6]; at 50.0 µM 59.7% | [7]; at 1.2 µM -8% | [7]; at 3.7 µM -12% | [7]; at 11.0 µM 5% | [7]; at 33.0 µM 46% | [8]; [17] -15% | [8]; [18] 43% | [9]; at 1.2 µM 8% | [9]; at 3.7 µM 2% | [9]; at 11.0 µM 12% | [9]; at 33.0 µM 21% | [10]; [17] -9% | [10]; [18] 45% | [10]; at 50.0 µM 60.8% | [11]; at 1.2 µM -18% | [11]; at 3.7 µM 17% | [11]; [17] -5% | [11]; at 11.0 µM 24% | [11]; at 33.0 µM 51% | [11]; [18] 67% | [12]; at 1.2 µM -23% | [12]; at 3.7 µM -24% | [12]; at 11.0 µM 6% | [12]; at 33.0 µM 25% | [13]; at 1.2 µM -1% | [13]; at 3.7 µM -4% | [13]; at 11.0 µM 15% | [13]; at 33.0 µM 49% | [14]; at 1.2 µM -23% | [14]; at 3.7 µM -15% | [14]; at 11.0 µM 0% | [14]; at 33.0 µM 41% | [15]; [17] -29% | [15]; [18] -7% | [15]; at 50.0 µM 62.4% | [16]; at 1.2 µM 7% | [16]; at 3.7 µM -5% | [16]; at 11.0 µM 13% | [16]; at 33.0 µM 32%
